From PubChem BioAssay (Tox21)
Inconclusive results are not listed. Where a call stands in place of a potency, no number is given. A number with no mark means an inactive call. Activity calls are given as the source filed them. The call rests on the fitted dose curve; in most records, active means well fitted curve in the direction sought with a large enough effect in the repeat runs; inconclusive means weak or mixed curves; inactive means no such curve, though single readings can be large; an effect the other way counts as inactive or inconclusive.

Experiments:
[1] = target: Nuclear receptor subfamily 1 group I member 2 (Homo sapiens) (UniProt O75469); assay: Human pregnane X receptor (PXR) small molecule agonists, qHTS assay (AID 1346982); further: nearly all actives have a fitted effect of over 35% in size; further: potency means the concentration at half of the fitted maximal effect
How it was run: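 PXR-Luc HepG2 reporter cells (CYP3A4-driven luciferase) in 5% charcoal-stripped FBS medium, plated 5 h before compound addition, then treated 24 h at 37C. Luciferase read by ONE-Glo luminescence after 30 min at room temperature.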

[2] = target: Cytochrome P450 2D6 (Homo sapiens) (UniProt P10635); assay: Cytochrome P450 Family 2 Subfamily D Member 6 (CYP2D6) small molecule antagonists: luciferase reporter qHTS assay (AID 1671196); further: nearly all actives have a fitted effect of over 50% in size; further: potency means the concentration at half of the fitted maximal effect; on activity change, negative = inhibition: series mostly up to about 120 µM
How it was run: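 Cell-free P450-Glo system: CYP2D6 with proluciferin substrate was pre-incubated with compound for 10 min, then reacted with NADPH regeneration for 1 h at room temperature. Luciferin product was detected after 20 min, and data were reported as relative luminescence units.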

[3] = target: Cytochrome P450 2C19 (Homo sapiens) (UniProt P33261); assay: Cytochrome P450 Family 2 Subfamily C Member 19 (CYP2C19) small molecule antagonists: luciferase reporter qHTS assay (AID 1671197); further: nearly all actives have a fitted effect of over 65% in size; further: potency means the concentration at half of the fitted maximal effect; on activity change, negative = inhibition: series mostly up to about 120 µM
How it was run: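 Enzyme-substrate mix with proluciferin substrate (P450-Glo CYP2C19 system) preincubated with compounds 10 min at room temperature; NADPH regeneration solution added, 37C for 1 h; detection reagent stops reaction, luminescence read after 20 min. Ketoconazole positive control.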

[4] = target: Cytochrome P450 2C9 (Homo sapiens) (UniProt P11712); assay: Cytochrome P450 Family 2 Subfamily C Member 9 (CYP2C9) small molecule antagonists: luciferase reporter qHTS assay (AID 1671198); further: nearly all actives have a fitted effect of over 50% in size; further: potency means the concentration at half of the fitted maximal effect; on activity change, negative = inhibition: series mostly up to about 120 µM
How it was run: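 Enzyme-substrate mix preincubated with compound 10 min at room temperature; reaction started with NADPH regeneration solution, 1 h 37C. Luminescent luciferin product read after 20 min detection reagent.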

[5] = target: Cytochrome P450 1A2 (Homo sapiens) (UniProt P05177); assay: Cytochrome P450 Family 1 Subfamily A Member 2 (CYP1A2) small molecule antagonists: luciferase reporter qHTS assay (AID 1671199); further: nearly all actives have a fitted effect of over 50% in size; further: potency means the concentration at half of the fitted maximal effect; on activity change, negative = inhibition: series mostly up to about 120 µM
How it was run: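 P450-Glo CYP1A2 enzyme–proluciferin substrate mix with compound 10 min at room temperature, then NADPH regeneration 1 h at room temperature. Luciferin detection reagent added, luminescence read after 20 min; furafylline positive control.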

[6] = target: Cytochrome P450 3A4 (Homo sapiens) (UniProt P08684); assay: Cytochrome P450 Family 3 Subfamily A Member 4 (CYP3A4) small molecule antagonists: luciferase reporter qHTS assay (AID 1671201); further: nearly all actives have a fitted effect of over 50% in size; further: potency means the concentration at half of the fitted maximal effect; on activity change, negative = inhibition: series mostly up to about 120 µM
How it was run: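 Room-temperature assay throughout: 10 min compound–enzyme/substrate preincubation, 1 h reaction after NADPH regeneration solution, 20 min detection. Luciferin formed from proluciferin substrate is quantified by luminescence.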

[7] = target: Voltage-gated inwardly rectifying potassium channel KCNH2 (Homo sapiens) (UniProt Q12809); assay: Human Ether-a-go-go-Related Gene (hERG) channel small molecule antagonists: fluorescence cell-based qHTS assay (AID 1671200)
How it was run: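 Cell line hERG-U2OS; dye FluxOR II, 1 h RT dark; Tl+ stimulus; ex 480/em 540 nm, read each second for 2 min.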

Chain of Cytochrome P450 2C9 (Homo sapiens) (P11712 whole entry, looked up): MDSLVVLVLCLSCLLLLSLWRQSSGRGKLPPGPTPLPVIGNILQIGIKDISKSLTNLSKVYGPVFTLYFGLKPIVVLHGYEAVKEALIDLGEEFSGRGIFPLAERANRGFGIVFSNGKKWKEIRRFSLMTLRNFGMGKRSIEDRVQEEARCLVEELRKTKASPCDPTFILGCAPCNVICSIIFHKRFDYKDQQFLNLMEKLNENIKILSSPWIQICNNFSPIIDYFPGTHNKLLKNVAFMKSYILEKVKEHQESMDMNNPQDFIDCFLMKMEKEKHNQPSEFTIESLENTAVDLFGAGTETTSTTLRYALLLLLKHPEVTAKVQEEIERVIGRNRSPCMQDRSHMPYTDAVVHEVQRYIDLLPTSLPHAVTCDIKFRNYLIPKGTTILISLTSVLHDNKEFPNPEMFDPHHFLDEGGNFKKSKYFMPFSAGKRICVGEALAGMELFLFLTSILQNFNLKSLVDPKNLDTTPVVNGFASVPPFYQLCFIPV
Chain of Voltage-gated inwardly rectifying potassium channel KCNH2 (Homo sapiens) (Q12809 whole entry, looked up): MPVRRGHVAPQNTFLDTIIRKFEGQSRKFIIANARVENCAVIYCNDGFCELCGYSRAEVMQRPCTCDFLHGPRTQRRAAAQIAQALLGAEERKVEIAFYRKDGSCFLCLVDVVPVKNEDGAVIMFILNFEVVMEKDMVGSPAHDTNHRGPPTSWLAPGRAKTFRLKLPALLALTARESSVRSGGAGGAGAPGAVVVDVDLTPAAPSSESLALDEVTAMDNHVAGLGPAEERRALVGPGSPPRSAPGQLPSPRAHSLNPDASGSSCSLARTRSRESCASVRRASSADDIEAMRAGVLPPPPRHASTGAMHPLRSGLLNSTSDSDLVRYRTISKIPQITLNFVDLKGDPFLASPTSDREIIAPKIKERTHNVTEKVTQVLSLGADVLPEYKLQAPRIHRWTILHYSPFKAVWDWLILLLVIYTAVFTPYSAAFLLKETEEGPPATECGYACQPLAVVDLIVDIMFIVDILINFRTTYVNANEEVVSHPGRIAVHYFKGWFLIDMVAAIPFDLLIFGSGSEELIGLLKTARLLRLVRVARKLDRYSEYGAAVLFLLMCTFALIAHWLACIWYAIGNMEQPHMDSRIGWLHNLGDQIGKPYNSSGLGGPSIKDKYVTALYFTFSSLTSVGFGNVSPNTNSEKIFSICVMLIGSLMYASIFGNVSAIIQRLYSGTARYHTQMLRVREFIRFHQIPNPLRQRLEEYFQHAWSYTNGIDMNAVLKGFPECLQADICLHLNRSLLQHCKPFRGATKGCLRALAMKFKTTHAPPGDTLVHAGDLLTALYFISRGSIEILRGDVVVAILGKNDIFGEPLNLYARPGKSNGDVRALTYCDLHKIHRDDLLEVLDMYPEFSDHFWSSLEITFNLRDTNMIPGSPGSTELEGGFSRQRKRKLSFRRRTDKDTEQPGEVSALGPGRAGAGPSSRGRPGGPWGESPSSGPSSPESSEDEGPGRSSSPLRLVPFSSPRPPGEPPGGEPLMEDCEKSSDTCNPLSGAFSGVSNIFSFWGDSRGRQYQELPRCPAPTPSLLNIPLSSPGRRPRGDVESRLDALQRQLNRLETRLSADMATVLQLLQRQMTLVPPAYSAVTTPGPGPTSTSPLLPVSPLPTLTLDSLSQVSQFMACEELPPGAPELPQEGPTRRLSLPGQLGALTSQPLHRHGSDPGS
Chain of Cytochrome P450 2C19 (Homo sapiens) (P33261 whole entry, looked up): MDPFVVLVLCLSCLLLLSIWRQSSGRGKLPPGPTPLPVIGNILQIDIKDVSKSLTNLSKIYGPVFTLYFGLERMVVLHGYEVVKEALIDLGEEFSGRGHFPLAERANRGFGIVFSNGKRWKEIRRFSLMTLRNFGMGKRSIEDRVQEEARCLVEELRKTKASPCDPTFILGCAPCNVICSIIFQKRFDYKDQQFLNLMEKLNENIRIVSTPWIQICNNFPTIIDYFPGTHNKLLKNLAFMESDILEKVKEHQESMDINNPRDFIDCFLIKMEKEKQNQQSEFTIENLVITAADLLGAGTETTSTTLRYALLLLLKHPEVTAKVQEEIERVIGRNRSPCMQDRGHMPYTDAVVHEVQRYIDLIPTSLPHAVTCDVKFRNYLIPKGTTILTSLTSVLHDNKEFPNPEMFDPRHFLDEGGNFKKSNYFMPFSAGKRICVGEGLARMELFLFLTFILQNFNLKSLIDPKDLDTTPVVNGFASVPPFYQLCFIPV
Chain of Cytochrome P450 3A4 (Homo sapiens) (P08684 whole entry, looked up): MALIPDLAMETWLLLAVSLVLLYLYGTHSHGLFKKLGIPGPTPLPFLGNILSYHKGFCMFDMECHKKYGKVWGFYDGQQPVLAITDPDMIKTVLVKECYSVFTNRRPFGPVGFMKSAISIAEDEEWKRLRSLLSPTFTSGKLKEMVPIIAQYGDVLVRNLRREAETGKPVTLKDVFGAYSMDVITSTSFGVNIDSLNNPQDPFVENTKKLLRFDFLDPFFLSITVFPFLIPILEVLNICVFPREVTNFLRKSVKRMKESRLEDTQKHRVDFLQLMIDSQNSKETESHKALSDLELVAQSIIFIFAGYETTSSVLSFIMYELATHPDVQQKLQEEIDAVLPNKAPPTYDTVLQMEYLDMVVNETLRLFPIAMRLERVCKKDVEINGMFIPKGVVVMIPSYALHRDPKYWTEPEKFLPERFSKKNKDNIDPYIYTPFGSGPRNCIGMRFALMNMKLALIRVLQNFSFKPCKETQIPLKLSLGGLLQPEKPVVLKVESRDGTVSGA
Chain of Cytochrome P450 1A2 (Homo sapiens) (P05177 whole entry, looked up): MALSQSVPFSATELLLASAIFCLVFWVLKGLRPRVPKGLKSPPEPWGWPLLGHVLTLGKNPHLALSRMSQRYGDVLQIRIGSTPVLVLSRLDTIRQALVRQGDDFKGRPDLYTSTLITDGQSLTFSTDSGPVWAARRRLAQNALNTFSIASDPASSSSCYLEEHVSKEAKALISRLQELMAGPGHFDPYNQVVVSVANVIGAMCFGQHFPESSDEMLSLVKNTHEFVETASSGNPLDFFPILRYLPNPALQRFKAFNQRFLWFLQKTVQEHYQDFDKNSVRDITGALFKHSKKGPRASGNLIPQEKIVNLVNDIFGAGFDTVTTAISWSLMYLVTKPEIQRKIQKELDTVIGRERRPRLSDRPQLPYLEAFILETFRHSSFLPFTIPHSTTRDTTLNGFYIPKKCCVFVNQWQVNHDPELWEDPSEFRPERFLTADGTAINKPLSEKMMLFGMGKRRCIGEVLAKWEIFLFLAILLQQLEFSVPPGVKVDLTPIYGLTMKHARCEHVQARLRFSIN
Chain of Nuclear receptor subfamily 1 group I member 2 (Homo sapiens) (O75469 whole entry, looked up): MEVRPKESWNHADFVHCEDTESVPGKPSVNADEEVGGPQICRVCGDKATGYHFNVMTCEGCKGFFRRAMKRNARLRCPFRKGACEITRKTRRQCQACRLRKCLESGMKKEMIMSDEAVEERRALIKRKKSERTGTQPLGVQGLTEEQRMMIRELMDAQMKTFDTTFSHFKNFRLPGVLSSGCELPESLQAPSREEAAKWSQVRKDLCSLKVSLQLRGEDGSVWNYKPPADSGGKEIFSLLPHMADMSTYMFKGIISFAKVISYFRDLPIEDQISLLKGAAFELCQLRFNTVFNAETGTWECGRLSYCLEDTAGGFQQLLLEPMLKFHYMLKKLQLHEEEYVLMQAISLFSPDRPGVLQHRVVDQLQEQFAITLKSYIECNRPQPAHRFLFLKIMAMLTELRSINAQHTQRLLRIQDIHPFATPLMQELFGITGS
Chain of Cytochrome P450 2D6 (Homo sapiens) (P10635 whole entry, looked up): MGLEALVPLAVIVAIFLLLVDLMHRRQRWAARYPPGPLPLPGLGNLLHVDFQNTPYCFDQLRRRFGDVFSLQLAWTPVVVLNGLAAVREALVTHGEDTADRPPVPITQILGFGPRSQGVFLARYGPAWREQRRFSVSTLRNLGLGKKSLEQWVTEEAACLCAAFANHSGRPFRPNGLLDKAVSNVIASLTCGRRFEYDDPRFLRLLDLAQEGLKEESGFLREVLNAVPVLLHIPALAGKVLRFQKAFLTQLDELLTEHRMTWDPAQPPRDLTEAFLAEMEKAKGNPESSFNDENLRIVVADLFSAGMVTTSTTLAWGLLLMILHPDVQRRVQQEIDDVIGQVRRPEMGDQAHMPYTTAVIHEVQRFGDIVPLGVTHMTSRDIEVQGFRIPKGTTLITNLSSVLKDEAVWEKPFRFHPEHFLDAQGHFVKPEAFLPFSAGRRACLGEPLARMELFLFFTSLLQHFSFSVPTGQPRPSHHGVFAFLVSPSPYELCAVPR

For `C/C(CC(C)C)=N\O`, the Potency [1] was “inactive”, the Potency [2] was “inactive” and the Potency [3] was “inactive”. The Potency [4] was “inactive”, the Potency [5] was “inactive” and the Potency [6] was “inactive”.
`CC/C(C)=N\O[Si](C)(O/N=C(\C)CC)O/N=C(\C)CC` was tested, and the Potency [1] was “inactive”, the Potency [2] was 32.1 µM (active) and the Potency [3] was 22.8 µM (active). The Potency [5] was 40.5 µM (active), the Potency [7] was “inactive” and the Potency [6] was 12.8 µM (active).
For `CC(O)CC(C)O` (centres undefined), the Potency [1] was “inactive”, the Potency [2] was “inactive” and the Potency [3] was “inactive”. The Potency [4] was “inactive”, the Potency [7] was “inactive” and the Potency [6] was “inactive”.
In the case of `C[Si]1(C)O[Si](C)(C)O[Si](C)(C)O[Si](C)(C)O[Si](C)(C)O1`, the Potency [1] is reported as “inactive”, the Potency [2] is reported as “inactive” and the Potency [3] is reported as “inactive”. For the same compound, the Potency [4] was “inactive”, the Potency [5] was “inactive” and the Potency [6] was “inactive”.
In the case of `C=CCCCC`, the Potency [1] is reported as “inactive”, the Potency [2] is reported as “inactive” and the Potency [3] is reported as “inactive”. The Potency [4] was “inactive”, the Potency [5] was “inactive” and the Potency [6] was “inactive”.
With `COS(=O)(=O)O` the Potency [1] was “inactive”, the Potency [2] was “inactive” and the Potency [3] was “inactive”. The Potency [4] was “inactive”, the Potency [7] was “inactive” and the Potency [6] was “inactive”.
`O=C(O)c1cc2ccccc2nc1C(=O)O` was tested, and the Potency [1] was “inactive”, the Potency [2] was “inactive” and the Potency [3] was “inactive”. For the same compound, the Potency [4] was “inactive”, the Potency [7] was “inactive” and the Potency [6] was “inactive”.
`CC(CO)(CO)CO` was tested, and the Potency [1] was “inactive”, the Potency [2] was 28.6 µM (active) and the Potency [3] was “inactive”. The Potency [4] was “inactive”, the Potency [7] was “inactive” and the Potency [6] was “inactive”.
For `CN(C)C(C)(C)CO`, the Potency [1] was “inactive”, the Potency [2] was “inactive” and the Potency [3] was “inactive”. The Potency [4] was “inactive”, the Potency [5] was “inactive” and the Potency [6] was “inactive”.
For `Cc1ccc(C(C)NC(=O)[C@@H](NC(=O)OC(C)C)C(C)C)cc1` (some centres undefined), the Potency [1] was 21.6 µM (active), the Potency [2] was 35.5 µM (active) and the Potency [3] was 56.2 µM (active). For the same compound, the Potency [4] was 31.6 µM (active), the Potency [7] was “inactive” and the Potency [6] was 3.55 µM (active).
For `CN(C)CCCCl`, the Potency [1] was “inactive”, the Potency [2] was “inactive” and the Potency [3] was “inactive”. The Potency [4] was “inactive”, the Potency [5] was “inactive” and the Potency [7] was “inactive”. The Potency [6] was “inactive”.
`CCC(C(=O)OCCN1CCOC(c2ccccc2)C1C)c1ccccc1` (centres undefined) was tested, and the Potency [1] was 33.5 µM (active), the Potency [2] was 5.49 µM (active) and the Potency [3] was 1.38 µM (active). For the same compound, the Potency [5] was “inactive”.
With `CC12CCC(C1)C(C)(C)C2O` (centres undefined) the Potency [1] was “inactive”, the Potency [2] was “inactive” and the Potency [3] was “inactive”. For the same compound, the Potency [4] was “inactive”, the Potency [5] was “inactive” and the Potency [6] was “inactive”.
With `C=CCSSCCC` the Potency [1] was “inactive”, the Potency [2] was 56.2 µM (active) and the Potency [3] was “inactive”. The Potency [4] was “inactive”, the Potency [5] was “inactive” and the Potency [6] was “inactive”.
For `Cc1cc(-c2ccccc2)nnc1NCCN1CCOCC1`, the Potency [1] was “inactive”, the Potency [2] was 8.71 µM (active) and the Potency [3] was “inactive”. The Potency [5] was “inactive” and the Potency [7] was “inactive”.
In the case of `CCO`, the Potency [1] is reported as “inactive”, the Potency [2] is reported as “inactive” and the Potency [3] is reported as “inactive”. For the same compound, the Potency [4] was “inactive”, the Potency [7] was “inactive” and the Potency [6] was “inactive”.
In the case of `CCCCC1CCC(O)CC1` (centres undefined), the Potency [1] is reported as “inactive”, the Potency [2] is reported as “inactive” and the Potency [3] is reported as “inactive”. For the same compound, the Potency [4] was “inactive”, the Potency [7] was “inactive” and the Potency [6] was “inactive”.
For `C=C(C)[C@@H]1CC=C(C)C(=O)C1`, the Potency [1] was “inactive”, the Potency [2] was “inactive” and the Potency [3] was “inactive”. The Potency [4] was “inactive” and the Potency [6] was “inactive”.
In the case of `C=Cc1ccc(C(C)(C)C)cc1`, the Potency [1] is reported as “inactive”, the Potency [2] is reported as “inactive” and the Potency [3] is reported as “inactive”. For the same compound, the Potency [4] was “inactive”, the Potency [5] was “inactive” and the Potency [7] was “inactive”. For the same compound, the Potency [6] was “inactive”.
With `CC(C)(CO)C(O)C(=O)NCCCO` (centres undefined) the Potency [1] was “inactive”, the Potency [2] was “inactive” and the Potency [3] was “inactive”. The Potency [4] was “inactive”, the Potency [7] was “inactive” and the Potency [6] was “inactive”.
For `CCCSSCCC`, the Potency [1] was “inactive”, the Potency [2] was “inactive” and the Potency [3] was “inactive”. For the same compound, the Potency [4] was “inactive”, the Potency [7] was “inactive” and the Potency [6] was “inactive”.
For `O=C(O)CSCC(=O)NC1CCSC1=O` (centres undefined), the Potency [1] was “inactive”, the Potency [2] was “inactive” and the Potency [3] was “inactive”. The Potency [4] was “inactive”, the Potency [5] was “inactive” and the Potency [6] was “inactive”.
In the case of `O/N=C/C=N/O`, the Potency [1] is reported as “inactive”, the Potency [2] is reported as 39.9 µM (active) and the Potency [3] is reported as “inactive”. The Potency [4] was “inactive”, the Potency [5] was “inactive” and the Potency [6] was “inactive”.
For `CC(C)[C@H]1CC[C@H](C)C[C@@H]1O`, the Potency [1] was 55.4 µM (active), the Potency [2] was “inactive” and the Potency [3] was “inactive”. The Potency [4] was “inactive”, the Potency [5] was “inactive” and the Potency [6] was “inactive”.
`[O]=[Mo](=[O])=[O]` was tested, and the activation [1] was 1.34% [at 19 µM], the activity change, negative = inhibition [2] was -4.35% [at 23.6 µM] and the activity change, negative = inhibition [3] was -2.98% [at 23.6 µM]. The activity change, negative = inhibition [4] was -0.296% [at 23.6 µM], the activity change, negative = inhibition [5] was 2.53% [at 23.6 µM] and the activity change, negative = inhibition [7] was -1.28% [at 15.8 µM]. The activity change, negative = inhibition [6] was -5.3% [at 23.6 µM].
`CCOCCOCC` was tested, and the Potency [1] was “inactive”, the Potency [2] was “inactive” and the Potency [3] was “inactive”. For the same compound, the Potency [4] was “inactive”, the Potency [7] was “inactive” and the Potency [6] was “inactive”.
For `Cc1ccc(C)c([N+](=O)[O-])c1`, the Potency [1] was “inactive”, the Potency [2] was “inactive” and the Potency [3] was “inactive”. The Potency [4] was “inactive”, the Potency [5] was “inactive” and the Potency [7] was “inactive”. For the same compound, the Potency [6] was “inactive”.
With `COC(=O)c1cc(Cl)cc(Cl)c1` the Potency [1] was “inactive”, the Potency [2] was “inactive” and the Potency [3] was “inactive”. The Potency [4] was “inactive”, the Potency [7] was “inactive” and the Potency [6] was “inactive”.
For `O=C1CCC(=O)N1Cl`, the Potency [1] was “inactive”, the Potency [2] was “inactive” and the Potency [3] was “inactive”. The Potency [4] was “inactive” and the Potency [6] was “inactive”.
`CC(C)=CCC/C(C)=C/COC=O` was tested, and the Potency [1] was “inactive”, the Potency [2] was “inactive” and the Potency [3] was “inactive”. The Potency [4] was “inactive”, the Potency [7] was “inactive” and the Potency [6] was “inactive”.
In the case of `CCCCCCCCCOC(=O)CCCCC(=O)OCCCCCCC`, the Potency [1] is reported as “inactive”, the Potency [2] is reported as “inactive” and the Potency [3] is reported as “inactive”. For the same compound, the Potency [7] was “inactive” and the Potency [6] was “inactive”.
For `OC1(c2ccc(Cl)cc2)CCNCC1`, the Potency [1] was “inactive”, the Potency [2] was 5.49 µM (active) and the Potency [3] was 3.09 µM (active). The Potency [7] was “inactive” and the Potency [6] was “inactive”.
